Data from publication PMC5700166.

What was measured:
Assay in all cases: protein-binding microarray (PBM); PBM: ~300 nM protein, 6 mM HEPES pH 7.8, 80 mM KCl, 0.5 mM EDTA, 0.5 mM EGTA, 6% glycerol, 35 ng/ul poly-dIdC, 1% milk, 1 h, room temperature; Ap Aiptasia and Nv Nematostella (sea anemones) / Co Capsaspora / Aq Amphimedon (sponge) / Dm Drosophila / Hu human; RHD is the Rel homology domain; high values mean tight binding
Conditions in all cases: dsDNA, one strand shown
[1] = target: T1, GST-Ap-NF-kB RHD (Exaiptasia pallida (Aiptasia), UniProt A0A913YAJ5 2-422)
T1 sequence: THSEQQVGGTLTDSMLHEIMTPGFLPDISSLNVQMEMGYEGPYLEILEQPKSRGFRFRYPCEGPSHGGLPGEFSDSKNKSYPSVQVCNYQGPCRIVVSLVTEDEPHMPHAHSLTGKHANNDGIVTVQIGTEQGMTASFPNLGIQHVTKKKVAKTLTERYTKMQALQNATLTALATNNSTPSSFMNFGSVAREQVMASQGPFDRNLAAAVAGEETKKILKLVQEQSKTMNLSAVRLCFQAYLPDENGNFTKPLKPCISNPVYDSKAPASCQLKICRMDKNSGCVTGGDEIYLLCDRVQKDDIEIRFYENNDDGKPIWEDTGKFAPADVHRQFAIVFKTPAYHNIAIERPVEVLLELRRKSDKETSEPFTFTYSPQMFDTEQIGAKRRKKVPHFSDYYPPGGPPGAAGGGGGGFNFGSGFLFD

[2] = target: T2, GST-Nv-NF-kB (Cys allele) (Nematostella vectensis, UniProt E5G601 2-411)
T2 sequence: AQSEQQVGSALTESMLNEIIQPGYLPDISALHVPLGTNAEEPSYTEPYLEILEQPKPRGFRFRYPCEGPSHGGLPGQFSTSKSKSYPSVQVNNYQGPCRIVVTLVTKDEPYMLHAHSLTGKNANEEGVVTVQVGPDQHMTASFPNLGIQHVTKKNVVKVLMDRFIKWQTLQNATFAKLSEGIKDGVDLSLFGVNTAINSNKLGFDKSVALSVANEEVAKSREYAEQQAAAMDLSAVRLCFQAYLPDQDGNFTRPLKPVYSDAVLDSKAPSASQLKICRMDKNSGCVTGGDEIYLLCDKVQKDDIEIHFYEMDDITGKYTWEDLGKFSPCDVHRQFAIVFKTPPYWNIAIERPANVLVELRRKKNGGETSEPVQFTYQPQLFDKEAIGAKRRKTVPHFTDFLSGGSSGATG

[3] = target: T3, GST-Dm-Relish (Drosophila melanogaster, UniProt Q94527 99-473)
T3 sequence: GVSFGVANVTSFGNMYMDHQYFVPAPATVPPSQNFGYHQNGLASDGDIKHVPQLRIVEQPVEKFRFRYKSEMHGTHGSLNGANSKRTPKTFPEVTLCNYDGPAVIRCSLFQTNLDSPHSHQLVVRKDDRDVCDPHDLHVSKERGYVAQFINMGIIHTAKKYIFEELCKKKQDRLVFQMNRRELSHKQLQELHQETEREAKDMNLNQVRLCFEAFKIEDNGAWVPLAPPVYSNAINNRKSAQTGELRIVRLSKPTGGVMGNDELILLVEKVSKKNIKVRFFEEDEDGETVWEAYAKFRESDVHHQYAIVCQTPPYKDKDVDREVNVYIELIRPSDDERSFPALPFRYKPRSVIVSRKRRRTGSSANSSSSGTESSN

[4] = target: T4, GST-Aq-NF-kB (Amphimedon queenslandica, UniProt A9Y5G7 2-389)
T4 sequence: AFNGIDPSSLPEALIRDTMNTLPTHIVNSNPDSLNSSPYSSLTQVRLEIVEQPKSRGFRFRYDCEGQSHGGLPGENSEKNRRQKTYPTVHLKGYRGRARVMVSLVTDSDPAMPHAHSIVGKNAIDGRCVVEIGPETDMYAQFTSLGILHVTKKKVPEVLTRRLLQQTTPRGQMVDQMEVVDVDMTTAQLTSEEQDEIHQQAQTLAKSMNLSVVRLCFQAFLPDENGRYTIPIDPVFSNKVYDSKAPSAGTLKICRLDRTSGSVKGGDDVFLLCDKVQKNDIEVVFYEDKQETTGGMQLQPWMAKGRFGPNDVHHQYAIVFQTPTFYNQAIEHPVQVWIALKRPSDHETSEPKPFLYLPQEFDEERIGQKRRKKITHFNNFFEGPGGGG

Row | Sequence | binding signal [1] [z-score] | binding signal [2] [z-score] | binding signal [3] [z-score] | binding signal [4] [z-score]
1 | CCGATTAACATCAAGGAATTACCTGATGTTAATCGGGTCTTGATTCGCTTGACGCTGCTG | 1.08 | 2.06 | 5.14 | 3.3
2 | CCGATTAACATCAGGAATCACCCTGATGTTAATCGGGTCTTGATTCGCTTGACGCTGCTG | 2.46 | 2.05 | 7.17 | 4.82
3 | CCGATTAACATCAAAAAAAGTCCTGATGTTAATCGGGTCTTGATTCGCTTGACGCTGCTG | 1.18 | 1.72 | 5.69 | 4.05
